Source: PubChem BioAssay (NCI)
About 83,000 compounds went through this panel and 20% of them were active in at least one assay; those are over-represented in the sample as a whole.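 48-hour exposure, single concentration, 96-well plates; percent growth endpoint where 0 means no net growth. Active: below 10.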 Calls of active or inactive are those of the source.

tested on: MDA-MB-468 breast; test: NCI-60 one-dose screen, 48 h (100 = growth as untreated, 0 = no growth, -100 = all killed); settings: 10 µM unless noted

SMILES | growth
COC(=O)c1cc(-c2cccs2)c(C#N)c(N)c1C#N | 80.8% (inactive)
C=CCOC(=O)C(=O)OCC=C | 104% (inactive)
Cc1ccc(CNc2c3ccccc3nc3cc(NC(=O)CCN4CCCC4)ccc23)cc1 | -29.3% (active)
O=C(Nc1ccc(Br)cc1)Nc1ccccc1Cl | 69.2% (inactive)
CC(C)c1ccc(C(=O)Nc2sc3cc(O)ccc3c2C#N)cc1 | 12.5% (inactive)
C[C@H]1c2cccc(O)c2C(O)=C2C(=O)[C@]3(O)C(O)=C(C(N)=O)C(=O)[C@@H](N(C)C)[C@@H]3[C@@H](O)[C@@H]21 | 41.8% (inactive)
CCOC(=O)c1sc2ncc(-c3ccc(OC)cc3)n2c1C | 103% (inactive)
O=[N+]([O-])c1cccc(C(c2ccccc2)c2ccccc2)c1 | 93.9% (inactive)
COc1ccc2c(O)c(/C=C3\N=Nc4ncccc43)oc2c1C[C@H]1CCNC[C@H]1F | -39% (active)
COc1ccc2c(c1)nc(N)c1c3ccccc3cn21 | 58.5% (inactive)
COc1ccc(/C=N/C2=C(C#N)C(c3ccc(N(C)C)cc3)c3ccc4ccccc4c3O2)cc1 (centres undefined) | 84.3% (inactive)
COc1cc(-c2nn(-c3ccc(C(=O)O)cc3)cc2C(=O)O)ccc1O | 103% (inactive)
O=C1/C(=C/c2cccc(Br)c2)COc2ccc(O)c(O)c21 | -47.5% (active)
Cc1ccc2nc(-c3ccc(-n4on4-c4ccc(/C=C/c5ccc(-n6on6-c6ccc(-c7nc8ccc(C)cc8s7)cc6)cc5S(=O)(=O)O)c(S(=O)(=O)O)c4)cc3)sc2c1 | 114% (inactive)
